# Measurements reported in PubChem BioAssay AID422 (Emory University Molecular Libraries Screening Center, 2006).
# Hit rate of the full screen: of about 160,000 compounds, about 310 (0.19%) were called active. No stated cut-off is given here; in the data, active means inhibition above about 30%; inactive means the rest. For the sample, actives were picked, then their nearest neighbours and some compounds at random.
# Target: 14-3-3 protein gamma (Homo sapiens) (UniProt P61981)
# Assay: 14-3-3 gamma/Raf peptide interaction modulators – biochemical, fluorescence polarization, primary screen (AID 422);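 further: 0% = protein plus tracer without compound and 100% = blank with tracer alone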
# Settings: FP, 14-3-3gamma / TMR-pS259-Raf peptide binding; at 40 µM; hits give high values
# 14-3-3 protein gamma (Homo sapiens), sequence (P61981 whole entry, looked up): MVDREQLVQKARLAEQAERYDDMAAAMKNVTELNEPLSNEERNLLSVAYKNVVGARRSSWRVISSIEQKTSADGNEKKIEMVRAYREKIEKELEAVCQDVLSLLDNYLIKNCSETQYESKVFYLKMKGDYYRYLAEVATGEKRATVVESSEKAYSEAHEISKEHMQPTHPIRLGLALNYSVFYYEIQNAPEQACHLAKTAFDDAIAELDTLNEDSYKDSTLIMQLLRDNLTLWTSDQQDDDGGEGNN
row,Compound,inhibition
1,CC(C)c1ccc(NC(=O)c2ccc(F)c(S(=O)(=O)NCc3ccccc3Cl)c2)cc1,-7.39% (inactive)
2,O=C(Nc1ccc(-c2nnc(-c3ccccc3)o2)cc1)C1CCCO1 (stereo not given),5.13% (inactive)
3,CCC(=O)N1CCc2cc(OC)c(OC)cc2C1COc1cccc(C(F)(F)F)c1 (stereo not given),-6% (inactive)
4,O=C(O)c1c[nH]c2ccc(S(=O)(=O)N3CCN(c4cccc(Cl)c4)CC3)cc2c1=O,-20.1% (inactive)
5,O=C(Oc1ccc(C2NC(=O)c3c(sc4c3CCCC4)N2)cc1)c1ccccc1 (stereo not given),-5.95% (inactive)
6,O=C(Nc1ccc(-c2nnc(-c3ccccc3)o2)cc1)c1ccc(Br)o1,116% (active)
7,Cc1c(-c2nc3ccccc3c(=O)[nH]2)sc2nc(-c3ccccc3)nc(N)c12,-34.5% (inactive)
8,CSCCC(NS(=O)(=O)c1cccs1)C(=O)Nc1ccc(F)cc1 (stereo not given),-1.64% (inactive)
9,COc1cc(NS(=O)(=O)c2c(C)n[nH]c2C)cc(OC)c1,-0.99% (inactive)
10,CCc1sc(-c2cc3cccc(OC)c3oc2=O)nc1-c1ccc(C)cc1,-56.6% (inactive)
11,O=C(OC(c1ccccc1)c1nccc2ccccc12)c1ccc([N+](=O)[O-])cc1 (stereo not given),-10% (inactive)
12,CC(C)(C)c1ccc(C2SCC(=O)N2c2ccccc2F)cc1 (stereo not given),-3.17% (inactive)
13,Cc1c(Cl)c(C)c([N+](=O)[O-])c(O)c1C=Nc1ccc(Br)cc1C(=O)O,46.9% (active)
14,CCCC(=O)N(c1ccc2oc(C)c(C(=O)OC)c2c1)S(=O)(=O)c1cc([N+](=O)[O-])ccc1C,-23.1% (inactive)
15,O=C(NC1CCCCCCCCCCC1)c1cnc2n(c1=O)CCS2,-1.96% (inactive)
16,N#Cc1c(N2CCCCCC2)ncc2cc3ccccc3nc12,143% (active)
17,CC1CCN(S(=O)(=O)c2ccc3ncn(CC(=O)N4CCN(Cc5ccccc5)CC4)c(=O)c3c2)CC1,1.95% (inactive)
18,CCN1C(=O)c2cccc3c(S(=O)(=O)NC4CC(C)(C)NC(C)(C)C4)ccc1c23,-11.1% (inactive)
19,CCOc1ccc(C2Nc3ccccc3-c3nnc(SC)nc3O2)cc1C (stereo not given),-68.8% (inactive)
20,O=C(NC1CCCCNC1=O)c1ccc(N2CC3CC(C2)c2cccc(=O)n2C3)c(NC(=O)c2ccccc2Br)c1 (stereo not given),-4.63% (inactive)
21,COc1ccc(C2=NN(c3ccccc3)C(c3ccc(F)cc3)C2)cc1 (stereo not given),-10.6% (inactive)
22,CC(=O)COc1cc(C)cc2oc(=O)c(Cc3ccccc3)c(C)c12,4.62% (inactive)
23,CCN(CC)c1ccc2cc(C(=O)O)c(=O)oc2c1,-6.88% (inactive)

row,Compound,inhibition
1,O=C(Nc1ccccc1O)c1ccco1,-6.85% (inactive)
2,COC(=O)C1=C(C)NC2=C(C(=O)CC(c3ccccc3Cl)C2)C1c1ccc2c(c1)OCO2 (stereo not given),-2.26% (inactive)
3,Cc1cc(N2CCOCC2)nc2ccc(NC(=O)c3ccc(F)cc3)cc12,-5.58% (inactive)
4,O=C(Cc1ccc(Cl)cc1)Nc1cccc(-c2nc3ccccc3o2)c1,-129% (inactive)
5,Cc1ccc2c(=O)c(CN3CCOCC3)c(C)[nH]c2c1C,-4.4% (inactive)
6,CC(NC(=O)C(Cc1ccc([N+](=O)[O-])cc1)N1C(=O)c2ccccc2C1=O)c1ccc(CCBr)cc1 (stereo not given),-10.4% (inactive)
7,CCSCCOC(=O)C1=C(C)NC(=O)NC1c1ccc(OC)cc1 (stereo not given),-1.92% (inactive)
8,CCOc1ccc(S(=O)(=O)N2CCC(C)CC2)c2ccccc12,-10.1% (inactive)
9,CCOC(=O)c1cc2c(=O)n3ccccc3nc2n(CCCOC)c1=NC(=O)c1cccc(Br)c1,0.86% (inactive)
10,Cc1c(Cl)cccc1N1C(=O)C2C3c4ccccc4C(c4ccccc43)C2C1=O (stereo not given),1.55% (inactive)
11,CCCCNC(=O)c1c[nH]c2ccc(S(=O)(=O)Nc3cccc(OC)c3)cc2c1=O,-22.6% (inactive)
12,Cn1c(SCc2ccccc2Br)nnc1-c1ccc([N+](=O)[O-])cc1,-3.43% (inactive)
13,CCN(CC)C(=O)CSc1nc2ccccc2n1S(=O)(=O)c1cccc([N+](=O)[O-])c1,-1.43% (inactive)
14,CCCCOC(=O)c1cc(-c2ccccc2)nc2ccc(Br)cc12,2.65% (inactive)
15,CCC(C)(C(=O)NC1CCCCC1)N(C(=O)CC1NC(=O)NC1=O)c1ccccc1 (stereo not given),-2.16% (inactive)
16,Cc1ccc2c(c1)-c1cccc3cccc(c13)C2=O,3.94% (inactive)
17,CC1CCN(CCCNC(=O)C2CC(=O)N(C3CCCCCCC3)C2)CC1 (stereo not given),3.07% (inactive)
18,CCOc1ccc(N=Cc2c(O)c(C(=O)Nc3ccccc3C)cc3ccccc23)cc1,79.8% (active)
19,CC(=O)Oc1ccccc1C(=O)NCCc1ccccc1,3.04% (inactive)
20,CN1C(=O)NC(c2cccc(Cl)c2)C2=C1CCCC2=O (stereo not given),2.47% (inactive)
21,C=C(C)Cn1c(-c2ccc(N(C)C)cc2)nc2ccccc21,-2.28% (inactive)
22,CCCCCn1c(=O)[nH]c2cc(C(=O)NC(C)C)ccc2c1=O,-3.1% (inactive)
